This note sets out measurements from PubChem BioAssay.

Active and inactive are the calls of the source. Unless noted, no rule for the calls is given here.

The subject of assay [1] is Wnt5a (protein binding on small-molecule microarray). The assay is described as follows: small molecules binding Wnt5a protein – biophysical, small-molecule microarray, 635/667 nm fluorescence, primary screen (AID 1142).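 Also: fluorescence read at 667 nm with signal to noise per printed feature.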 As to conditions: 635 nm fluorescence, higher = more signal.
Assay [2] can be described thus: ATP-based viability of Huh7 replicon cells – cell-based, CellTiter-Glo luminescence, basal, 48 h, cytotoxicity control for HCV replication inhibitor project, primary screen (AID 1143).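 Also: Huh7 hepatoma cells carrying a hepatitis C replication reporter with no stimulus; test concentration not given here.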 The note with it: higher = more signal, called active from +8 up or from −8 down.
Assay [3] in a line: Pseudomonas biofilm growth suppression – PAO1 strain, BacTiter-Glo luminescence, LB-PBS, primary screen (AID 1144). As to conditions: P. aeruginosa PAO1 biofilm, 12 h, higher = more signal.
A short description of assay [4]: basal CRE-LacZ reporter activity in PC12 – cell-based, unstimulated, primary screen (AID 1145). The note with it: no forskolin, luminescence, 4.5 h, higher = more signal, called active from +8 up or from −8 down.
Assay [5] is described as follows: forskolin-driven CRE-LacZ activity in PC12 – cell-based, CRE-LacZ reporter, forskolin-stimulated, primary screen (AID 1146).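 Also: PC12 cells with 6xCRE LacZ reporter stimulated by forskolin 10 µM; beta-galactosidase reporter signal reflecting CREB driven transcription.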 As to conditions: luminescence, 4.5 h, higher = more signal, called active from +8 up or from −8 down.
Assay [6] has as its target Streptavidin (Streptomyces avidinii) (UniProt P22629). Description: compounds binding control protein streptavidin – biophysical, small-molecule microarray, 635/667 nm fluorescence, artefact control for SMM compound annotation, primary screen (AID 1147).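 Also: signal reflects streptavidin binding to arrayed compounds as a control protein.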 The note with it: higher = more signal.
Assay [7] in a line: probe aInhba binding on compound microarray – biochemical, small-molecule microarray, 635/667 nm fluorescence, primary screen (AID 1148).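 Also: score merges 667nm spot fluorescence with signal-to-noise for antibody binding to printed compounds.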 The note with it: higher = more signal.
Assay [8] has as its target Torsin-1A (Homo sapiens) (UniProt O14656). Description: TOR1A wild-type binding on microarray – cell lysate, small-molecule microarray, lysate, 635/667 nm, primary screen (AID 1149). As to conditions: COS7 hTOR1A-WT lysate, 635 nm fluorescence, higher = more signal.
For assay [9] the target is unchanged. The assay is described as follows: torsin A mutant lysate binding on microarrays – cell lysate, small-molecule microarray, COS7 lysate, 635/667 nm fluorescence, primary screen (AID 1150).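 Also: score pools 667 nm emission and signal to noise measuring lysate protein binding.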 The note with it: COS7 hTOR1A mutant lysate, 635 nm fluorescence, higher = more signal.
Assay [10] relates to Sonic hedgehog protein (Shh). Description: Sonic hedgehog microarray binding compounds – biochemical, small-molecule microarray, 635/667 nm fluorescence, primary screen (AID 1151).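 Also: Shh protein binding to compounds spotted on small-molecule microarray slides; score combines spot fluorescence intensity with signal-to-noise across triplicate slides.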 The note with it: 635 nm fluorescence, higher = more signal.

Sequence of Streptavidin (Streptomyces avidinii) (P22629 whole entry, looked up): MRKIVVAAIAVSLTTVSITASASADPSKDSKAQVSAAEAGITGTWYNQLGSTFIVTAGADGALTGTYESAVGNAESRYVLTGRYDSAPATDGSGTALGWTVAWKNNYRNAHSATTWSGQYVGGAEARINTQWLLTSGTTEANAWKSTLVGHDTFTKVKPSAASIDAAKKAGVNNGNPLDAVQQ
Sequence of Torsin-1A (Homo sapiens) (O14656 whole entry, looked up): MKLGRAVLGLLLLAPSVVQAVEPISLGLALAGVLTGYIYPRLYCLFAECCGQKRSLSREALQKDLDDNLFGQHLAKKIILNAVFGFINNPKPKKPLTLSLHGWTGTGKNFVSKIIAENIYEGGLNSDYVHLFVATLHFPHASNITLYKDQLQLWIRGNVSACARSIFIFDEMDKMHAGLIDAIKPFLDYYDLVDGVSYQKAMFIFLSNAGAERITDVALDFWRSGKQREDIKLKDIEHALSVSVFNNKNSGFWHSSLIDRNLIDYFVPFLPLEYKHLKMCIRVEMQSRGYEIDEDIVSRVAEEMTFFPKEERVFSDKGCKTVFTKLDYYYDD

For the molecule `COCCOC(=O)N1C(=O)[C@@]2(c3ccccc31)[C@H](c1ccc(O)cc1)N1[C@H](c3ccccc3)[C@H](c3ccccc3)OC(=O)[C@H]1[C@@H]2C(=O)N1CCc2cc(OC)c(OC)cc2C1`, the composite z-score is 0.633 in assay [1]; -0.162 in assay [6]; 0.223 in assay [7]; 0.419 in the assay with Torsin-1A (Homo sapiens) [8]; 0.697 in the assay with Torsin-1A (Homo sapiens) [9]; 2.1 in assay [10]. Moreover, the z-score in assay [2] is -3.64 (inactive); in [3] it was -1.29 (inactive); in assay [4], 0.0776 (inactive); in [5] it was -0.654 (inactive).
With `COc1ccc(NN2C(C(O)c3ccc(OC)c(OCc4ccccc4)c3)C=CC3C(=O)N(C4CCCCC4)C(=O)C32)cc1` (stereo not given), the composite z-score in [1] was 0.285; in assay [6] it was 1.19; in assay [7], 0.0769; with Torsin-1A (Homo sapiens) [8], -0.196; with Torsin-1A (Homo sapiens) [9], 0.185; in assay [10], -0.504. The z-score in assay [2] was -2.17 (inactive); in assay [3], -1.73 (inactive); in [4], -0.322 (inactive); in assay [5] it was 0.693 (inactive).
As for `O=C1O[C@@H](c2ccccc2)[C@@H](c2ccccc2)N2[C@@H](c3ccc(O)cc3)[C@]3(C(=O)Nc4ccc(C#CC5(O)CCCCCC5)cc43)[C@@H](C(=O)N3CCCCCCC3)[C@H]12`, the composite z-score in [1] was determined as 1.74; in assay [6], 3.13; in [7] it was 1.67; with Torsin-1A (Homo sapiens) [8], 2.71; with Torsin-1A (Homo sapiens) [9], 2.35; in assay [10] it was 2.27. Moreover, the z-score in assay [2] was -2.41 (inactive); in assay [3], -1.55 (inactive); in assay [4], 0.362 (inactive); in assay [5], -0.981 (inactive).
As for `COc1ccc(CCNC(=O)[C@@]2(c3ccc([N+](=O)[O-])cc3)CC(=O)N(CC34CC5CC(CC(C5)C3)C4)[C@@H]2c2ccc(CO)cc2)cc1`, the composite z-score amounted to 0.145 in assay [1]; 0.531 in assay [6]; 0.327 in assay [7]; 0.246 with Torsin-1A (Homo sapiens) [8]; 0.388 with Torsin-1A (Homo sapiens) [9]; 0.948 in [10]. Besides, the z-score in assay [2] is -5.75 (inactive); in [3] it was -1.36 (inactive); in assay [4], -0.062 (inactive); in assay [5], 0.164 (inactive).
As for `CC1CC/C=C\[C@H]2OC34C=CCN(Cc5ccccc5)C(=O)[C@H]3N(CCCCCO)C(=O)[C@@H]4C2C(=O)O1` (stereo not given in full), the composite z-score is 0.008 in assay [1]; -0.966 in assay [6]; -0.242 in [7]; -1.17 with Torsin-1A (Homo sapiens) [8]; -1.4 with Torsin-1A (Homo sapiens) [9]; -0.829 in [10]. Besides, the z-score was 0.398 (inactive) in assay [2], 1.96 (inactive) in [3], 1 (inactive) in assay [4] and 0.424 (inactive) in assay [5].
For the molecule `CCOC(=O)C1=CCC(c2ccc(C#N)cc2)N(S(=O)(=O)c2ccc(C)cc2)C1` (stereo not given), the composite z-score in assay [1] was 0.445; in assay [6] it was 1.87; in assay [7] it was 0.211; with Torsin-1A (Homo sapiens) [8], 0.375; with Torsin-1A (Homo sapiens) [9], 0.709; in [10] it was 0.409. Besides, the z-score in [2] was -4.77 (inactive); in assay [3], -0.0317 (inactive); in assay [4] it was 0.22 (inactive); in [5], -0.986 (inactive).
Take `O=C1O[C@H](c2ccccc2)[C@H](c2ccccc2)N2[C@H]1[C@@H](C(=O)O)[C@]1(C(=O)Nc3ccc(C#CC4(O)CCCCCC4)cc31)[C@H]2c1ccc(OCCO)cc1`: the composite z-score in assay [1] was -0.0477; in [6] it was 1.52; in assay [7] it was 0.122; with Torsin-1A (Homo sapiens) [8], 0.477; in the assay with Torsin-1A (Homo sapiens) [9], 0.617; in [10], 0.258. Besides, the z-score in assay [2] is -0.551 (inactive); in assay [3], -1.01 (inactive); in [4], 5.5 (inactive); in assay [5], 14.7 (active).
For the molecule `C=CCC(OC(C)=O)[C@@H]1[C@@H](N(Cc2ccc(-c3ccccc3)cc2)C(=O)Cc2ccc(OC)cc2)c2cc(OCCCO)ccc2N1C(=O)c1ccc2ccccc2n1` (stereo not given in full), the composite z-score in assay [1] is -0.167; in [6], 0.437; in [7], -0.0471; in the assay with Torsin-1A (Homo sapiens) [8], -0.0598; with Torsin-1A (Homo sapiens) [9] it was 0.0615; in [10] it was -0.111. Further, the z-score in assay [2] is -1.53 (inactive); in assay [3], 0.321 (inactive); in assay [4] it was 0.409 (inactive); in assay [5] it was 0.677 (inactive).
Consider `COC(=O)[C@@]1(Cc2ccccc2)N=C(c2ccc(OCCCO)cc2)O[C@H]1c1ccccc1N=[N+]=[N-]`, for which the composite z-score is 0.805 in assay [1]; -1.09 in assay [6]; 0.25 in [7]; 3.85 in the assay with Torsin-1A (Homo sapiens) [8]; 3.84 with Torsin-1A (Homo sapiens) [9]; 2.07 in assay [10]. In addition, the z-score in [2] was -4.03 (inactive); in [3] it was -0.0344 (inactive); in assay [4], 2.95 (inactive); in [5], -1.52 (inactive).
Regarding `CC(C)OC(=O)CC(=O)CC(O)c1ccc(C#N)cc1` (stereo not given), the composite z-score in assay [1] is -0.0818; in assay [6] it was -0.425; in assay [7] it was 0.0816; with Torsin-1A (Homo sapiens) [8], 2.11; with Torsin-1A (Homo sapiens) [9], 2; in assay [10], -0.305. Besides, the z-score in assay [2] was -1.68 (inactive); in assay [3], -0.577 (inactive); in assay [4], -0.583 (inactive); in assay [5], -1.27 (inactive).
As for `COc1ccc(C(=O)Nc2cccc(CN3C(=O)[C@@]4(O[C@@H](CCn5cc(CCO)nn5)[C@H]([Si](C)(C)c5ccc(OC)cc5)[C@H]4C)c4ccccc43)c2)cc1`, the composite z-score in [1] was 0.504; in [6], 0.37; in assay [7], 0.0184; with Torsin-1A (Homo sapiens) [8] it was 0.503; with Torsin-1A (Homo sapiens) [9], 0.347; in [10], 1.72. Further, the z-score was -8.01 (active) in assay [2], -0.609 (inactive) in assay [3], 8.36 (active) in assay [4] and -1.29 (inactive) in [5].
With `COc1c(C)cc(-c2cc3c(c(-c4ccc(Oc5ccccc5)cc4)n2)[Si](C(C)C)(C(C)C)OC3)cc1C`, the composite z-score in assay [1] is 0.285; in assay [6], -0.246; in [7], 0.127; with Torsin-1A (Homo sapiens) [8], -0.238; with Torsin-1A (Homo sapiens) [9], 0.164; in [10] it was 0.205. Moreover, the z-score in assay [2] is -0.0304 (inactive); in assay [3], 0.0144 (inactive); in assay [4], 0.148 (inactive); in assay [5], 0.151 (inactive).
Consider `O=C1O[C@H](c2ccccc2)[C@H](c2ccccc2)N2[C@H]1[C@@H](C(=O)O)[C@]1(C(=O)Nc3ccc(C#CC4=CCCCC4)cc31)[C@H]2c1ccc(OCCO)cc1`, for which the composite z-score turned out to be 1.04 in assay [1]; 1.22 in assay [6]; 0.201 in [7]; 0.586 in the assay with Torsin-1A (Homo sapiens) [8]; 1.16 in the assay with Torsin-1A (Homo sapiens) [9]; 1.09 in [10]. Moreover, the z-score is -1.89 (inactive) in [2], -1.37 (inactive) in assay [3], 0.0816 (inactive) in assay [4] and 3.42 (inactive) in [5].
As for `CC(c1ccccc1)C(O)C1C=CC2C(=O)NC(=O)C2N1Nc1ccccn1` (stereo not given), the composite z-score in [1] is 0.211; in assay [6] it was 0.0932; in [7], 0.0906; with Torsin-1A (Homo sapiens) [8], 0.763; with Torsin-1A (Homo sapiens) [9], 0.197; in assay [10], 0.341. The z-score in assay [2] was 1.25 (inactive); in assay [3] it was -1.1 (inactive); in [4] it was -0.329 (inactive); in assay [5], -1.03 (inactive).
As for `CCOC(=O)C[C@H]1[C@H](OC(=O)c2ccc(-c3ccccc3)cc2)[C@@H](NC(=O)c2ccc3ccccc3c2)c2cc(OCCCO)ccc2N1C(=O)Cc1ccc(OC)cc1`, the composite z-score in assay [1] was 0.266; in [6] it was -0.0829; in [7], -0.0954; in the assay with Torsin-1A (Homo sapiens) [8] it was 0.0044; with Torsin-1A (Homo sapiens) [9], -0.497; in [10], -0.0004. For the same molecule, the z-score was 0.359 (inactive) in assay [2], -0.599 (inactive) in assay [3], -1.01 (inactive) in assay [4] and 0.809 (inactive) in [5].
